Source: PubChem BioAssay
In the library only some 2.9% were active in any assay of this set; here they are far more common.
B2AR arrestin = qHTS assay of beta-arrestin-biased ligands of beta2-adrenergic receptor. Beta-2 adrenergic receptor (Homo sapiens), P07550. beta-arrestin recruitment to beta2AR, cell-based reporter. Potency, µM (series often up to 46.1 µM), actives largely listed as activators. 0.02% of 330,000 active; active = well fitted activation curve with a large enough effect; inconclusive = small, poorly fitted or top-dose-only effect; also: nearly all actives have a fitted effect of over 65% in size
TSHR antagonist = Antagonists of the Thyroid Stimulating Hormone Receptor: HTS campaign | Thyrotropin receptor (Homo sapiens), P16473 | TSHR-expressing cells, TSH-stimulated cAMP HTRF, 2 h; hits give low values | activity change, negative = inhibition, % at 11.5 µM | 0.2% of 330,000 active;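 active = activity change below a set negative limit, meaning inhibition stronger than a set level, cut at about -70% in these data; inconclusive = activity change between two set negative limits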
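Antagonism was scored as loss of TSH-driven cAMP in TSHR cells, stimulated with 4nM TSH (EC80) for 2 hours at 37 deg C and detected by homogeneous HTRF competition immunoassay.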
DRD3 agonist = qHTS of D3 Dopamine Receptor Agonist: qHTS. D3R DiscoveRx beta-arrestin cells, luminescence, 90 min. D(3) dopamine receptor (Homo sapiens), P35462. 0.58% of 410,000 active. max activation, %; in the data active = max activation above about 30%
Target sequence (P35462 whole entry, looked up): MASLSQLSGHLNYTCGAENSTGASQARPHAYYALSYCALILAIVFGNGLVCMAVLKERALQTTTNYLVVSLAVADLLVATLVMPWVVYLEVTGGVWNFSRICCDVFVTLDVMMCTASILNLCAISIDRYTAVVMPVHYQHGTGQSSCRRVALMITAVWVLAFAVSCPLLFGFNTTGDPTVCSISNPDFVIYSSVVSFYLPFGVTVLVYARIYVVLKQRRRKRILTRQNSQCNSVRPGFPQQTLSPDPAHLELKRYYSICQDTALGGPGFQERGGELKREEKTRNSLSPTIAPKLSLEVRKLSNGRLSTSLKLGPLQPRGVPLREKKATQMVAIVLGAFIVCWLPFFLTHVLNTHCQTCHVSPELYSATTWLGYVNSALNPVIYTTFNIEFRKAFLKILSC
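Agonist mode: compounds and dopamine controls were applied to plated cells for 90 min at 37 degrees C after an overnight attachment at 1500 cells/well. Luminescent read-out followed 30 - 60 minutes at room temperature with DiscoveRx detection reagent.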
D3 antag = qHTS of D3 Dopamine Receptor Antagonist: qHTS. D(3) dopamine receptor (Homo sapiens), P35462. 2.5% of 360,000 active. max response, negative = inhibition, %. AID 652054, 2013. D3R cells, DiscoveRx beta-arrestin luminescence, antagonist mode; hits give low values; in the data active = max response below about -50%; inconclusive = no clear call, values can overlap the other calls
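Cells plated overnight at 1500 cells/well, then exposed to library compounds with dopamine controls for 90 minutes at 37 degrees C. DiscoveRx reagent added for 30–60 minutes at room temperature; luminescence read, quantitative HTS format.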
Each line names hits and unclear results; the compound was inactive in the other large screens.

COc1ccccc1N1CCN(CCCNC(=O)Cn2ncc3c([nH]c4ccccc43)c2=O)CC1	D3 antag -108
CCOc1ccc(Nc2c(S(=O)(=O)c3ccccc3)cnc3ccc(CC)cc23)cc1	none (no result: B2AR arrestin, TSHR antagonist, D3 antag)
O=C1CC(N2CCN(C/C=C/c3ccccc3)CC2)C(=O)N1Cc1cccs1 (centres undefined)	D3 antag -63
COc1cc2c(cc1OC)C1(CCCC1)CNC2c1cccc([N+](=O)[O-])c1 (centres undefined)	D3 antag -77
OC1(c2ccc(F)cc2)CSC(=Nc2cccnc2)N1Cc1ccco1 (centres undefined)	none
COc1ccc(NC(=O)c2oc3ccccc3c2NC(=O)c2cc3ccccc3o2)c(OC)c1	none (no result: B2AR arrestin, TSHR antagonist, D3 antag)
COC(=O)c1cccc(NC(=O)c2cccc(-n3cnnn3)c2)c1	none (no result: B2AR arrestin, TSHR antagonist)
COc1cccc(CNC(=O)C2CCN(C(=O)c3cnn(-c4ccccc4)c3-n3cccc3)CC2)c1	none (no result: B2AR arrestin, TSHR antagonist, D3 antag)
COc1cc(CN2CCC(C(=O)NC(c3ccc(F)cc3)c3ccc4ccccc4n3)CC2)cc(OC)c1 (centres undefined)	D3 antag -68 (no result: B2AR arrestin, TSHR antagonist)
COc1ccc(C2NCCc3sccc32)cc1 (centres undefined)	DRD3 agonist 73
CC(C#N)(Nc1ccc(Cl)cc1)c1cccnc1 (centres undefined)	D3 antag -61
CCNC(=O)C1(C)CCCN(Cc2csc(-c3ccc(Cl)cc3)n2)C1 (centres undefined)	none (no result: B2AR arrestin, TSHR antagonist)
O=C(C1CCCN(Cc2ccccc2)C1)N1CCc2ccccc2C1 (centres undefined)	D3 antag -89
Cc1nn(-c2ccc(N3CCCC3)nn2)c(C)c1CCC(=O)N1CCN(c2ccc(F)cc2)CC1	none (no result: B2AR arrestin, TSHR antagonist, D3 antag)
COC(=O)C1=CN(C(C)C)C=C(C(=O)OC)C1c1cc2c(cc1Br)OCO2	DRD3 agonist 33
COc1cccc(C(=O)NC2CC3CCC(C2)N3Cc2ccccc2)c1 (centres undefined)	D3 antag -108
COc1ccccc1-n1cnnc1SCC(=O)Nc1cc(C(C)(C)C)nn1-c1ccccc1	none
CC(C)(C)c1ccc(/C=C/C(=O)Nc2ccc3c(c2)OCCO3)cc1	none (no result: B2AR arrestin, DRD3 agonist, D3 antag)
COc1ccc(S(=O)(=O)N(CC(=O)Nc2cccc(C(F)(F)F)c2)c2ccc(C)cc2)cc1	none (no result: B2AR arrestin, TSHR antagonist, D3 antag)
O=C(Nc1ccccc1F)c1ccc(CN2CCN(c3ccccc3)CC2)cc1	D3 antag -54
Cc1ccc(Oc2cnc3ccccc3n2)cc1	none
CN1CCN(CCOC2Cc3ccccc3Sc3ccc(Cl)cc32)CC1 (centres undefined)	D3 antag -63
COc1cccc(-c2cc(NC=O)c3ncc(-c4cccc(C(=O)N(C)C)c4)n3c2)c1	none (no result: B2AR arrestin, TSHR antagonist)
O=C(CN1CCN(Cc2ccc(Cl)cc2)C1=O)NCCCN1CCN(c2ccc(F)cc2)CC1	D3 antag -66
S=C(Nc1ccc(Nc2ccccc2)cc1)Nc1ccccn1	D3 antag -67
CC[C@@H](C(=O)O)[C@@H]1O[C@@H]([C@@H](C)[C@H](O)[C@H](C)C(=O)[C@H](CC)[C@H]2O[C@]3(C=C[C@@H](O)[C@]4(CC[C@@](C)([C@H]5CC[C@](O)(CC)[C@H](C)O5)O4)O3)[C@H](C)C[C@@H]2C)[C@@H](C)C[C@@H]1C	DRD3 agonist 54 (no result: B2AR arrestin, TSHR antagonist, D3 antag)
Cc1noc(C)c1C(=O)N1CCC1(C)C(=O)NS(=O)(=O)c1ccc(Cl)cc1 (centres undefined)	none (no result: B2AR arrestin, TSHR antagonist)
COc1ccc(/C=C/C(=O)O)cc1S(=O)(=O)NCc1ccccc1	DRD3 agonist 35.5
CSCCC(c1nnnn1C(C)(C)C)N1CCN(C/C=C/c2ccccc2)CC1 (centres undefined)	D3 antag -82 (no result: B2AR arrestin, TSHR antagonist)
CCCCn1c(SCC(=O)c2ccccc2)nc2ccsc2c1=O	DRD3 agonist 59
COc1ccc(CN2CCCC(C(=O)c3ccc(Cl)cc3)C2)cc1Cn1cccn1 (centres undefined)	B2AR arrestin inconclusive
COc1ccc(Cl)cc1NC(=O)CCN1C(=O)c2ccccc2Sc2ncccc21	none (no result: B2AR arrestin, TSHR antagonist, D3 antag)
CCCCCc1cc(=O)oc2c(C(CCN3CCCC3)c3cc(OC)c(OC)c(OC)c3)c(OC)cc(OC)c12 (centres undefined)	D3 antag -51
COc1cc(C(C)=O)ccc1OCC(O)CNCC1(N2CCCCC2)CCCCC1 (centres undefined)	none
CCCN(CCC)CCNC(=O)C1CCCN(S(=O)(=O)c2ccc3c(c2)oc(=O)n3C)C1 (centres undefined)	DRD3 agonist 46
Cc1ccc(OCC(O)CN2CCC(Cc3ccccc3)CC2)c(C)c1 (centres undefined)	D3 antag -56
CC(NCc1ccc(N(C)C)cc1)C1CC2CCC1C2 (centres undefined)	D3 antag -70.3
CC(=O)Nc1ccc(OCCC[n+]2ccccc2)cc1	none
CCOC(=O)c1ccc(NS(=O)(=O)c2ccc3c(c2)CCN3C(=O)CC)cc1	none (no result: B2AR arrestin, TSHR antagonist, D3 antag)
Cc1ccc(N(C)S(=O)(=O)c2cccc(C(=O)Nc3nc4ccccc4[nH]3)c2)cc1	DRD3 agonist 42.2
CCc1ccccc1NC(=S)NC1CC2CCCC(C1)N2Cc1cccs1 (centres undefined)	D3 antag -76
CCOC(=O)CSc1nc(-c2ccc(C)cc2C)cc(-c2ccccc2)c1C#N	none (no result: B2AR arrestin, TSHR antagonist, D3 antag)
CCCCCc1ccc(C(=O)CCCC)c(=S)[nH]1	DRD3 agonist 30
COc1ccccc1C(=O)Nc1ccc(S(=O)(=O)Nc2ncccn2)cc1	none (no result: B2AR arrestin, TSHR antagonist, D3 antag)
CCOc1ccc(C2C(C#N)=C(N)Oc3cc(C)n(Cc4ccco4)c(=O)c32)cc1OC (centres undefined)	D3 antag -53
Cc1cccc(C)c1NC(=O)NC1CC2CCC(C1)N2Cc1cccs1 (centres undefined)	none
CCc1cccc(-n2nnc(-c3nc(-c4ccccc4Cl)no3)c2N)c1	none (no result: B2AR arrestin, TSHR antagonist, D3 antag)
N#Cc1c(-c2ccccc2)nc(N2CCN(Cc3ccccc3)CC2)[nH]c1=O	none
Cc1ccc(C(=O)Nc2c(-c3ccccc3)nc3ccccn23)cc1C	none (no result: B2AR arrestin, TSHR antagonist, D3 antag)
COc1cccc(Cn2c(C)c(CNCc3ccccc3Cl)c(C(=O)O)c2C)c1	none (no result: B2AR arrestin, TSHR antagonist, D3 antag)
O=C(CSCC(=O)N1CCCCC1)Nc1nc(-c2ccccc2)c(-c2ccccc2)s1	D3 antag -51
CCSc1ncc(Cl)c(C(=O)N2CCN(c3ccccc3OC)CC2)n1	none (no result: B2AR arrestin, TSHR antagonist, D3 antag)
Cc1[nH]c2c(Cl)cccc2c(=O)c1CN1CCCC1	D3 antag -65
O=C(CSc1nc2ccccc2c(=O)[nH]1)c1ccccc1	none
COc1ccc(Cn2c(CNS(=O)(=O)c3ccc4c(c3)CCCC4)nc3cccnc32)cc1	none (no result: B2AR arrestin, TSHR antagonist, D3 antag)
Cc1cc2nc(NC(=O)C3(C)CCN3C(=O)C(C)C)[nH]c2cc1C (centres undefined)	DRD3 agonist 66 (no result: B2AR arrestin, TSHR antagonist)
CC(=O)Nc1ccc(OCCCN2CCC(C(O)(c3ccccc3)c3ccccc3)CC2)cc1	D3 antag -104.2 (no result: B2AR arrestin, TSHR antagonist)
NNC(=O)c1ccc(CSc2nc3ccccc3[nH]2)cc1	D3 antag -56
O=C(NC1(C(F)(F)F)N=C(c2ccccc2)N(Cc2ccccc2)C1=O)c1ccc(F)cc1 (centres undefined)	none (no result: B2AR arrestin, TSHR antagonist, D3 antag)
